# Cy5 interf NS3h: enhances or quenches Cy5 fluorescence in NS3h assay; Cy5-dT15 DNA with NS3h, fluorescence interference; actives lie on both sides; signal over control mean, under 1 quenches; fluorescence interference ratio at 100 µM; 6% of 16,000 active;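 active means compound fluorescence over control fluorescence at most 0.8, a quencher, or at least a set upper limit, an enhancer; inactive means ratio between 0.8 and the set upper limit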
# NS3h inh CB: blocks HCV NS3 helicase binding to DNA | NS3h Cy5-dT15 DNA binding, fluorescence polarization | inhibition, % at 100 µM | 1.6% of 16,000 active;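 active means inhibition above the average over every tested compound plus 3 SD, cut at about 40% in these data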
# Hits are given with their value; i = inactive. The list is not random: actives were taken first. Their share in the collection is about 7.6%.
SMILES,Cy5 interf NS3h,NS3h inh CB
Cn1cnnc1Sc1cc(N2CCCC2)ccc1[N+](=O)[O-],i,i
CC(=O)OCCCN1C(=O)c2ccc(S(=O)(=O)c3ccc4c(c3)C(=O)N(CCCOC(C)=O)C4=O)cc2C1=O,i,i
O=C1c2cccc3cccc(c23)C(=O)N1/N=C\c1cccc([N+](=O)[O-])c1,0.74,i
CN(C)CC(O)CN(c1ccccc1)S(=O)(=O)c1ccc([N+](=O)[O-])cc1 (stereo not drawn),0.79,i
CC(C)(C)C(=O)Nc1cccc(-c2nnc(-c3ccco3)o2)c1,i,i
O=C(/C=C/c1ccccc1)NC(=S)Nc1nc(-c2ccccc2)cs1,i,i
Cc1cc(/C=C2\C(=O)NC(=S)N(c3ccccc3)C2=O)c(C)n1-c1ccccc1,i,i
CC(=O)C1C(=O)c2c(cccc2[N+](=O)[O-])C1=Nc1ccc(N=Cc2cc(Br)ccc2O)cc1 (stereo not drawn),i,i
COc1ccc(C2C(=C(O)c3ccc(C)cc3)C(=O)C(=O)N2c2ncc(S(=O)(=O)c3ccc([N+](=O)[O-])cc3)s2)cc1 (stereo not drawn),i,i
COC(=O)c1ccccc1NC(=O)CN(c1ccc(C)cc1)S(C)(=O)=O,i,i
CN(C1=NS(=O)(=O)c2cc([N+](=O)[O-])ccc21)c1ccccc1,i,i
COc1ccc(/C=N\n2cnnc2)cc1Cn1nc(C)c([N+](=O)[O-])c1C,i,i
O=C(NC(c1ccccc1)c1ccccc1)C1CC1c1ccccc1 (stereo not drawn),0.68,i
CC1=NN(c2ccccc2)C(=O)/C1=C/c1ccc(-c2ccc(C(=O)O)cc2)o1,i,i
O=C1NC(=O)C(=Cc2ccccc2OCc2ccccc2F)C(=O)N1,i,i
COc1ccc(C(=O)OCCCN2C(=O)c3ccccc3C2=O)cc1,0.62,i
CCc1ccc(NC(=O)c2ccc(C)c([N+](=O)[O-])c2)cc1,i,i
COc1ccc2nc(NC(=O)COc3ccccc3Cl)sc2c1,i,i
COC(=O)CN(c1ccc(OC)cc1)S(=O)(=O)c1ccccc1,i,i
N/N=C1\NC(=O)C(Cc2cccc([N+](=O)[O-])c2)S1 (stereo not drawn),i,i
CC(=O)Oc1ccc(N2C(=O)c3ccc(C(=O)c4cccc([N+](=O)[O-])c4)cc3C2=O)cc1,i,i
O=C(COc1cccc2ccccc12)NCc1ccccn1,i,i
O=C(NCCCO)c1cccc([N+](=O)[O-])c1,i,i
COCCCN1C(=O)/C(=C\c2ccc(OC)c(OC)c2)SC1=S,i,i
Cc1ccc(NC(=O)C2CC(=O)N(c3ccc(Cl)cc3)C2)cc1 (stereo not drawn),i,i
SMILES,Cy5 interf NS3h,NS3h inh CB
Cc1ccc(OCc2nnc(NC(=O)c3ccccc3)s2)cc1C,i,i
COc1ccc(C(=O)N2CCN(S(C)(=O)=O)CC2)cc1,i,i
CCN(CC)c1ccc(N2C(=O)/C(=C/c3ccc(Cl)cc3)SC2=S)cc1,i,i
Cc1ccc(NC(=O)C(=O)NCCCOC(C)C)c(C)c1,i,i
CCC1=NN2C(=N)/C(=C/c3ccc(OCc4ccccc4Cl)c(OC)c3)C(=O)N=C2S1,i,i
CCOc1cc(C(=O)Nc2ccc(F)cc2)cc(OCC)c1OCC,0.71,i
COc1ccc(C(=O)/C=C/c2ccc(-c3ccc([N+](=O)[O-])cc3)o2)cc1,i,i
Cc1ccc2nc(Nc3ccc(C(=O)O)cc3)nc(-c3ccccc3)c2c1,i,i
COc1cc(C(=O)Nc2ccc3oc(-c4ccc5ccccc5c4)nc3c2)cc(OC)c1OC,0.72,i
CCOC(=O)C(C(=O)OCC)=C(N)C(F)(F)F,i,i
COC(=O)c1ccc(OCC(O)CN(C)C)cc1 (stereo not drawn),0.76,i
CCOc1ccc(C=C2C(=O)NC(=O)NC2=O)cc1OCC,i,i
COc1ccc(NC(=O)c2ccc(C)c([N+](=O)[O-])c2)cc1,0.74,i
C=CCOC(=O)C1=C(C)NC(C)=C(C(=O)OCC=C)C1c1ccc(OC)c(OC)c1,0.8,i
CCOC(=O)c1ccc(NC(=O)c2ccc(OCC(C)C)cc2)cc1,i,i
CCCCNC(=O)c1cn(-c2ccccc2)nc1-c1ccccc1,i,i
O=C(COc1cccc2ccccc12)NCc1cccnc1,0.739,i
O=C(CSC1CC(=O)N(c2cccc(Br)c2)C1=O)Nc1ccc(Cl)cc1 (stereo not drawn),0.79,43
O=C(Nc1ccc(-c2nc3ccccc3o2)c(O)c1)c1ccc(-c2cccc([N+](=O)[O-])c2)o1,0.77,i
CCOc1ccc(NC(=O)c2ccc(C)c([N+](=O)[O-])c2)cc1,i,i
CCOc1cc(C2C3=C(CC(C)(C)CC3=O)NC3=C2C(=O)c2ccccc23)ccc1O (stereo not drawn),1.2,i
CCOC(=O)c1ccc(N2NC(=O)/C(=C/c3cccc(I)c3)C2=O)cc1,0.79,i
CC1=NN(c2ccc(S(N)(=O)=O)cc2)C(=O)/C1=C\c1ccc(C(C)C)cc1,i,i
O=C1c2cc(S(=O)(=O)Nc3ccncc3)ccc2-c2ccc(S(=O)(=O)Nc3ccncc3)cc21,i,i
Cc1cc(Br)ccc1N1C(=O)/C(=C/c2cc(C)n(C)c2C)C(=O)NC1=S,1.2,i
SMILES,Cy5 interf NS3h,NS3h inh CB
Cc1ccccc1/C=N\N=C1\NC(=O)C(Cc2cccc([N+](=O)[O-])c2)S1 (stereo not drawn),1.35,i
O=C(Nc1nnc(COc2ccc(C3CCCCC3)cc2)s1)c1ccccc1,i,i
CN(C1=NC(=O)/C(=C\C(Cl)=C\c2ccc([N+](=O)[O-])cc2)S1)c1ccc(O)cc1,0.4,i
O=C1c2cc(S(=O)(=O)NCCCO)ccc2-c2ccc(S(=O)(=O)NCCCO)cc21,0.63,i
O=C1NC(=O)N(c2ccccc2)C(=O)/C1=C\C=C\c1cccc([N+](=O)[O-])c1,i,i
CC(=O)NC1=NC(=O)/C(=C/c2cc(Cl)ccc2OCc2c(F)cccc2Cl)S1,0.77,i
CCN1C(=O)/C(=C\c2ccc(-c3ccc(C)c(Cl)c3)o2)SC1=S,i,i
O=C1/C(=C\c2cccc(C(F)(F)F)c2)SC(=S)N1c1cccc(Cl)c1,i,i
CCOc1ccccc1/C=C(/NC(=O)c1ccccc1)C(=O)N1CCOCC1,i,i
CCc1cc2c(C)c(CC)c(=O)oc2cc1OCC(C)=O,i,i
O=C(Oc1ccc(Oc2ccccc2)cc1)c1ccc(Br)o1,1.2,i
O=C(CCN1C(=O)c2ccccc2C1=O)Nc1ccccc1C(=O)N1CCCC1,0.7,i
C=CCN1C(=O)/C(=C\c2cc(Br)c(OCc3ccc(F)cc3)c(OC)c2)SC1=S,i,i
O=C1NC(=S)N/C1=C\c1ccccc1OCc1ccc([N+](=O)[O-])cc1,0.67,i
C=CCSC1=C(C#N)C2(CCCCC2)C(C#N)C(=O)N1 (stereo not drawn),i,i
Cc1ccc(N2C(=O)CC(N3CCC(O)(c4ccc(Br)cc4)CC3)C2=O)cc1 (stereo not drawn),i,i
O=C1NC(=S)N(c2ccc(F)cc2)C(=O)/C1=C/c1ccc(F)cc1,0.65,i
CN(C)/C=C\C=C\C(=O)C1C2CC3CC(C2)CC1C3 (stereo not drawn),i,i
Cc1ccc(-c2nc3c(C)cccn3c2NC(=O)c2ccccc2)cc1,i,i
Cc1cc(C(F)(F)F)nn1CC(=O)Nc1sc2c(c1C(N)=O)CCC(C)C2 (stereo not drawn),0.75,i
CNCCOc1cc(C)nc(-c2ccccc2)n1,i,i
CC(C)N(Cc1ccccc1)C(=O)CCCOc1ccc(Cl)cc1Cl,i,i
O=C(c1cc(F)c(F)cc1Cl)N1CCN(c2ccc([N+](=O)[O-])c(N3CCCC3)c2)CC1,0.67,i
O=c1c([N+](=O)[O-])c(/C=C/c2ccccc2)nc2nc[nH]n12,i,i
CC12CC3(C)CC(C)(C1)CC(C(=O)NCCO)(C2)C3,1.3,i
Cc1ccc(-c2[nH]n3c(=O)cc(-c4ccc([N+](=O)[O-])cc4)nc3c2C)cc1,0.79,i
O=C(NC(=S)Nc1cc([N+](=O)[O-])cc(Cl)c1O)c1ccc(F)cc1,i,i
O=C1/C(=C/c2cn(-c3ccccc3)nc2-c2ccco2)SC(=S)N1C1CCS(=O)(=O)C1 (stereo not drawn),i,i
O=C(Nc1ccccc1)Nc1nnc(SCc2ccc(F)cc2)s1,i,i

# Source: PubChem BioAssay (Milwaukee Institute for Drug Discovery)
